Among the data in PubChem BioAssay (NCATS) are Potency values, retold here.

Molecules are shown by their SMILES. Inconclusive results are not listed. Activity calls are given as the source filed them. Calls come from the whole dose curve; tested in HEK293 reporter line.

A short description of assay [1]: qHTS for Inhibitors of the Functional Ribonucleoprotein Complex (vRNP) of Lassa (LASV) Arenavirus: LASV Primary Screen - GLuc reporter signal (AID 1347082). Note: series mostly up to about 57 µM; nearly all actives have a fitted effect of over 60% in size.
Assay [2] in a line: qHTS for Inhibitors of the Functional Ribonucleoprotein Complex (vRNP) of Lassa (LASV) Arenavirus: Viability assay - alamar blue signal for LASV Primary Screen (AID 1347083). Note: nearly all actives have a fitted effect of over 80% in size. Note: potency is the fitted concentration of half-maximal effect.
The nature of assay [3]: qHTS for Inhibitors of the Functional Ribonucleoprotein Complex (vRNP) of Lymphocytic Choriomeningitis Arenaviruses (LCMV): Viability assay - alamar blue signal for LCMV Primary Screen (AID 1347085). Note: nearly all actives have a fitted effect of over 80% in size. Note: potency is the fitted concentration of half-maximal effect.

As for `NC(=O)NS(=O)(=O)c1ccc(Cl)cc1`, the Potency result in assay [1], in assay [2] and in assay [3] was “inactive” in each case.

Consider `O=C(Cn1ccnc1[N+](=O)[O-])NCc1ccccc1`, for which the Potency entry in assay [1], in assay [2] and in assay [3] was “inactive” each time.

For the molecule `CCCCCCCCCCCCCCCCCCN(C)C`, the Potency entry in assay [1], in assay [2] and in assay [3] was “inactive” each time.

As to `CCN(CC)CCNC(=O)COc1ccc(OC)cc1`, the Potency entry in assay [1], in assay [2] and in assay [3] was “inactive” in each case.

Turning to `CO[C@@H]1[C@@H](OC(N)=O)[C@@H](O)[C@H](Oc2ccc3c(O)c(NC(=O)c4ccc(O)c(CC=C(C)C)c4)c(=O)oc3c2C)OC1(C)C`, the Potency entry in assay [1], in assay [2] and in assay [3] was “inactive” in each case.

As for `COc1cc(-c2ccc(=O)[nH]n2)ccc1OC(F)F`, the Potency entry in assay [1], in assay [2] and in assay [3] was “inactive” in each case.

Regarding `COc1cccc2c1C(=O)c1c(O)c3c(c(O)c1C2=O)C[C@@](O)(C(=O)CO)C[C@@H]3O[C@H]1C[C@H](N)[C@@H](O)[C@H](C)O1`, the Potency in assay [2] and in assay [3] was 1090 nM (active) each time.

As to `CCCc1ccc(OCC(=O)N2CCN(C(=O)COc3ccc(CCC)cc3OC)CC2)c(OC)c1`, in assay [3], the Potency entry is “inactive”.

As to `OC[C@H]1O[C@@H]2O[C@H]3[C@H](O)[C@@H](O)[C@@H](O[C@H]4[C@H](O)[C@@H](O)[C@@H](O[C@H]5[C@H](O)[C@@H](O)[C@@H](O[C@H]6[C@H](O)[C@@H](O)[C@@H](O[C@H]7[C@H](O)[C@@H](O)[C@@H](O[C@H]8[C@H](O)[C@@H](O)[C@@H](O[C@H]1[C@H](O)[C@H]2O)O[C@@H]8CO)O[C@@H]7CO)O[C@@H]6CO)O[C@@H]5CO)O[C@@H]4CO)O[C@@H]3CO`, the Potency result in assay [1], in assay [2] and in assay [3] was “inactive” each time.
